Screens (PubChem)
Sm TGR inh: qHTS Assay for the Inhibitors of Schistosoma Mansoni Peroxiredoxins. Schistosoma mansoni thioredoxin glutathione reductase (TGR), Q962Y6. purified TGR, DTNB reduction, TNB absorbance 405 nm. Potency, µM (titrated, usually from 114 µM), inactives show at the top dose activity change, negative = inhibition, usual class: inhibitors. 3% of 360,000 active. AID 485364, 2010; active = well fitted inhibition curve with a large enough effect; inconclusive = small, poorly fitted or top-dose-only effect; inactive = no such curve, though single readings can be large or run the other way; also: potency is read from the fitted curve at half-maximal effect; % is scaled to controls: 0 for no effect and ±100 for the full control effect; nearly all actives have a fitted effect of over 60% in size
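Kinetic colorimetric format: TGR-catalysed, NADPH-driven DTNB reduction monitored via TNB absorbance. Enzyme dispensed at 20 nM; compound exposure 15 min at room temperature before reaction start.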
Shiga inhibitor: A qHTS for Small Molecule Inhibitors of Shiga Toxin. 9.2% of 290,000 active. Vero cells, Shiga toxin protein synthesis inhibition reporter. inhibition, % at 38.7 µM; in the data active = inhibition mostly above about 28%, no sharp cut-off; inactive = mostly below about 43%; also: 0% is about no effect
FMDV antiviral: High Throughput Screening for Foot and Mouth Disease Virus Antivirals; FMDV antiviral cell-based qHTS; Potency, µM (top dose mostly 57.9 µM), inactives show top-dose activity change, negative = inhibition, most hits filed as inhibitors; 1.2% of 410,000 active; calls by dose curve; tested in HEK293T cells; also: read-out not given here; potency is read from the fitted curve at half-maximal effect; % is scaled to controls: 0 for no effect and ±100 for the full control effect; nearly all actives have a fitted effect of over 45% in size
CHX counter: Cycloheximide Counterscreen for Small Molecule Inhibitors of Shiga Toxin; cell reporter, cycloheximide protein synthesis inhibition counterscreen; max response, %; 12% of 300,000 active; in the data active = max response mostly above about 13%, no sharp cut-off; inactive = mostly below about 14%; also: read at 38.3 µM for the half of the compounds with a filed dose; 0% is about no effect
* hit, by the source's call; u = inconclusive; x = no result shown. Most compounds without a hit are left out; they make up all but 12% or so of the library.

SMILES	Sm TGR inh	Shiga inhibitor	FMDV antiviral	CHX counter
O=C(Nc1ccc2c(c1)OCCO2)Nc1ccc2c(c1)OCO2	-2%	62*	-35%	33*
CCc1ccccc1NC(=O)CSc1nc2c(oc3ccccc32)c(=O)n1-c1ccccc1F	4%	x	-21%	x
COc1ccc(-c2cc(C(=O)c3c(N)n(C)c(=O)n(C)c3=O)c3ccccc3n2)cc1OC	12%	14	44%	25*
CCCCN(C(C)=O)c1ccc2c(c1)C1CC2CCN1C(=O)OCc1ccccc1 (configuration not stated)	x	x	40µM*	x
N/C(=N\OC(=O)CCCOc1ccccc1)c1ccccn1	x	42*	-7%	26*
Cn1ccc2cc(-c3ccc4ncnc(NCc5cccnc5)c4c3)ccc21	-1%	x	x	x
N#C/C(=C\c1ccc(O)cc1)C(=O)NCC1CCCO1 (configuration not stated)	-3%	x	37%	x
COc1ccc2oc(=O)c(C(=O)N3CCN(c4ccc(C)cc4)CC3)cc2c1	10%	x	-7%	x
CC(C)CCNC(=O)c1ccc(-c2ccccc2)cc1	x	84*	x	36*
CCc1ccc(NCc2cc3cc4c(cc3n(CC(=O)Nc3ccc(Cl)cc3)c2=O)OCO4)cc1	u	x	-13%	x
O=C(CSCc1c(F)cccc1F)Nc1ccccc1	-3%	116*	15%	54*
COc1ccccc1NC(=O)n1ncc2c(C)cccc21	0%	x	0%	x
CCNc1ccc(N=Nc2c(C)n(C)n(-c3ccccc3)c2=O)cc1	-3%	40	26%	21*
CC(=O)c1ccccc1-c1ccc2c(c1)CC(CNC(=O)c1cc(C)on1)O2 (configuration not stated)	x	x	-26%	x
C/C(=N\NC(N)=O)c1ccc(-n2ccnc2)cc1	-25%	-9	-10%	-2
COc1ccc(C)cc1NC(=O)N1CCCn2nc(C)cc21	-2%	x	-6%	x
Cc1c(Cl)cccc1NC(=O)CCS(=O)(=O)c1ccc2c(c1)CC(=O)N2C	1%	x	-14%	x
Cc1ccc(/C=C/C2=NN(Cc3ccccc3)C(=O)CC2)cc1	3%	3	-4%	4
NC(=O)/C(=C/c1ccco1)NC(=O)c1ccc(Br)o1	x	x	19%	x
Oc1ccc(Nc2nc3ccccc3n3cnnc23)cc1	u	x	14%	x
CCN(c1ncnc2c1cnn2-c1cc(Cl)ccc1C)C1CCCCC1	0%	x	u	x
CCSc1ccccc1C(=O)Nc1ccc(-c2nc3ccccc3s2)c(O)c1	u	x	53%	x
O=C(Cc1ccccc1F)Nc1nc(-c2ccc(F)cc2)cs1	10%	64*	33%	26*
CC(=O)Nc1ccc(NC(=O)c2cc(C)nn2-c2ccccc2)cc1	-7%	0	-8%	-2
COc1cccc(Cn2cccc(NC(=O)Nc3ccc(C#N)cc3)c2=O)c1	14%	-2	18µM*	8
SMILES	Sm TGR inh	Shiga inhibitor	FMDV antiviral	CHX counter
CCc1nnc(NS(=O)(=O)c2ccc(NC(=S)NC(=O)c3ccncc3)cc2)s1	20µM*	3	-9%	-3
CCN(c1ccccc1)S(=O)(=O)c1cc(C(=O)Nc2ccccc2Cl)ccc1F	0%	2	u	-1
CCc1ccc(C(=O)c2c(N)c(-c3nc(-c4ccc5c(c4)OCO5)cs3)c3ccccn23)cc1	2%	39	15%	18
C(/C=C/c1ccco1)=N/N1CCN(c2ccccc2)CC1	u	106*	-2%	34*
C/C(=N\NC(=O)c1c(C)nc2ccccn12)c1ccc(N2CCOCC2)cc1	0%	42	-2%	28*
COc1ccccc1C(=O)NCCCNc1ccc([N+](=O)[O-])cc1	-1%	-13	4%	-2
CC1CCN(c2ccc(C(F)(F)F)cc2N)CC1	-5%	34	-1%	17*
COc1ccc(NC(=O)c2cnc(SC)nc2)cc1	-30%	41	47%	32*
CC(=O)OC(C)(C)/C=C/C(=O)C(C)(O)C1[C@H](O)C[C@@]2(C)C3CC=C4C(CC[C@@H](O)C4(C)C)[C@]3(CO)C(=O)C[C@]12C (some centres not stated)	-25%	-9	18µM*	-6
NC(=O)c1ccsc1NC(=O)COC(=O)C1CC2CCCC(C1)C2=O (configuration not stated)	-28%	5	-11%	14*
O=C(NC1CCCCCC1)c1ccco1	-2%	10	10%	12*
Cc1cccc(N/N=C/c2ccc(O)c(O)c2O)c1	7.1µM*	12	10%	0
COc1ccc(OC)c(NC(=O)c2cc3cc(C)ccc3n2C)c1	-4%	x	-8%	x
COc1cccc(Nc2ncnc3c2cnn3-c2cccc(C)c2)c1	1%	78*	-3%	27*
C=C[C@@H]1[C@@H](C)[C@H](C)C(=O)C([C@H](O)C(C)C)[C@@H]1C (some centres not stated)	x	-8	x	-4
Cc1ccc(/C=C/S(=O)(=O)NCC(=O)O)cc1	-2%	21	1%	-2
S=C(NCc1ccco1)NCc1ccco1	x	x	-7%	x
CCS(=O)(=O)n1nc(-c2ccc(Cl)cc2)nc1SC	16%	87*	71%	62*
Cc1ccc(C(=O)c2coc3ccc(O)cc23)cc1	-15%	41*	-8%	34*
CN1CCC2(CC1)NC(=O)c1ccccc1N2	-7%	1	-14%	4
CNC(=O)CSc1nnc(NC(=O)Nc2ccccc2)s1	-3%	x	27%	x
C/C(=C\C(=O)Nc1nccs1)c1ccccc1	7%	116*	53%	57*
Cn1nnnc1Sc1ncnc2scc(-c3ccccc3Br)c12	0%	x	u	x
O=C(CN1C(=O)CCc2cc(S(=O)(=O)N3CCCCC3)ccc21)NCc1ccc(Cl)cc1	1%	x	-13%	x
CC(=C/c1ccc(C(C)C)cc1)/C=N/NC(=O)c1ccncc1	-1%	84*	-25%	36*
SMILES	Sm TGR inh	Shiga inhibitor	FMDV antiviral	CHX counter
COc1ccc(C(=O)Nc2ccc(N(C)Cc3ccccc3)c(C(=O)O)c2)cc1	-1%	x	10%	x
COc1ccc(C2=C(C)C(N3CCC(C(=O)Nc4cc(C)ccc4C)CC3)=NS2(=O)=O)cc1	-13%	x	-19%	x
COC(=O)c1ccc(N=NN2CCCCC2)cc1	u	127*	14%	38*
C=CCn1c(NCc2cc(Cl)ccc2O)nc2ccccc21	-6%	-6	23%	1
Cc1cccc2c1[nH]c1nc(N/N=C\c3ccco3)nnc12	-13%	-11	x	15
S=c1nccc(-c2ccc3c(c2)CCO3)[nH]1	35µM*	-7	10%	-3
COC(=O)c1ccc(NC(=O)Nc2ccc3c(c2)OCO3)cc1	-1%	87*	15%	50*
